Screening results (PubChem)
VACV Venus inh: vaccinia inhibition (Venus reporter) | Vaccinia virus Venus reporter expression, fluorescence | Potency, µM (series often up to 36.5 µM), inactives show at the highest dose activity change, negative = inhibition, most hits filed as inhibitors | 330,000 tested, 0.46% active; calls by dose curve; tested in A549 cells; note: potency is the fitted concentration of half-maximal effect; nearly all actives have a fitted effect of over 30% in size
VACV mCherry inh: inhibitors of vaccinia virus infection (mCherry reporter signal); Vaccinia virus mCherry reporter infection, fluorescence; Potency, µM (titrated, usually from 36.5 µM), inactives show top-dose activity change, negative = inhibition, actives largely listed as inhibitors; 310,000 tested, 0.63% active; AID 720579; calls by dose curve; tested in A549 cells; note: potency is the fitted concentration of half-maximal effect; nearly all actives have a fitted effect of over 35% in size
MARV entry inh: Marburg virus entry inhibition | Marburg virus pseudotyped entry inhibition, cell reporter | 300,000 tested, 1.8% active | Potency, µM (highest dose often 37.8 µM), inactives show top-dose activity change, negative = inhibition, hits mostly inhibitors | AID 540276; calls by dose curve; tested in HEK293 cells; note: potency is the fitted concentration of half-maximal effect
HCMV antiviral: blocks human cytomegalovirus replication. AID 1259415. HFF cells, HCMV-luciferase reporter, 72 h; stronger effect = lower value. 410,000 tested, 4.5% active. activity change, negative = inhibition, % at 57.5 µM; in the data active = activity change below about -60%; inconclusive = no clear call, values can overlap the other calls; inactive = above about -39%
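Compounds were evaluated in HFFs infected with an HCMV luciferase reporter virus (MOI 1 PFU/cell). Luciferase in lysates collected 72 h post infection served as the replication measure.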
Lassa entry inh: blocks Lassa virus binding to or entry into cells. AID 540256. Lassa virus pseudotype entry inhibition, cell reporter. Potency, µM (doses to about 37.9 µM), for inactives: top-dose activity change, negative = inhibition, hits mostly inhibitors. 300,000 tested, 1.2% active; calls by dose curve; tested in HEK293 cells; note: potency is the fitted concentration of half-maximal effect; nearly all actives have a fitted effect of over 50% in size
FMDV inh: blocks foot and mouth disease virus; FMDV antiviral cell-based qHTS; Potency, µM (series often up to 57.9 µM), for the others: at the top dose activity change, negative = inhibition, actives largely listed as inhibitors; 410,000 tested, 1.2% active; calls by dose curve; tested in HEK293T cells; note: read-out not given here; potency is the fitted concentration of half-maximal effect; nearly all actives have a fitted effect of over 45% in size
The depositor's hits bear a star; i = inactive; ? = inconclusive; · = no result shown; + = active, no number; ! = repeats disagree; [ ] = remark or other dose. This is a sample that favours compounds with a hit; in the whole collection about 6.5% have one here. % is set by controls: 0 for no effect and ±100 for the full control effect.

SMILES | VACV Venus inh | VACV mCherry inh | MARV entry inh | HCMV antiviral | Lassa entry inh | FMDV inh
Nc1ccc(C(=O)Nc2ccccc2C(=O)O)cc1 | · | · | 21% | 21 | 8% | 43%
COc1ccc(C(C(=O)NC2CCCCC2)N(C(=O)CCl)c2cccc(Cl)c2)cc1 (centres undefined) | ? | ? | ? | -99* | 3.5µM* | 25µM*
COc1cc(OC)cc(-c2nc3nc(C)c(CCC(=O)Nc4ccc(F)cc4F)c(C)n3n2)c1 | 0% | 6% | 9%[46.1 µM] | 9 | -22%[46.1 µM] | 7%
CC1=C(c2ccc(Cl)cc2)S(=O)(=O)NC1=NCCCN1CCN(c2cc(C)ccc2C)CC1 | 11µM* | 10µM* | -12%[46.1 µM] | -100* | -17%[46.1 µM] | ?
O=C(O)c1ccc(-n2cccc2/C=N/NC(=O)c2cc3cc(Br)ccc3o2)cc1 | · | · | -12%[46.1 µM] | · | · | ·
NS(=O)(=O)c1ccc(CCNC(=O)c2ccc(Cl)c(S(=O)(=O)N3CCCCC3)c2)cc1 | 295% | 114% | ? | ? | ? | 45µM*
C[C@@H]1CN(Cc2ccc3c(c2)CN(Cc2cccn2-c2ccc(Cl)cn2)CCO3)C[C@H](C)O1 | 2% | -16% | · | · | · | 1%
COc1cc(NC(=O)c2ccccc2Cl)ccc1NC(=O)c1ccco1 | ? | 14µM* | 19% | 53 | -23% | 16%
CCCC1=Nc2cc(C(=O)NCCCOCC)ccc2Sc2ccccc21 | ? | -26% | 1.6µM* | -82* | -41% | -14%
CCN(CC)C(=O)Cn1ncc2c([nH]c3ccc(C)cc32)c1=O | -6% | 2% | · | 3 | 3%[46.1 µM] | -5%
O=C(Nc1ccc2ccccc2c1)C(=O)c1ccccc1F | · | · | · | -19 | · | ·
CC(=O)N1CCN(C(=S)Nc2ccc(SC(F)F)cc2)CC1 | 1% | -4% | 5%[46.1 µM] | -76* | · | 81%
C[C@H](N)Cc1c[nH]c2ccc(OCc3cccs3)cc12 | · | · | 21µM* | · | · | -8%
CN(C)CCCN(C(=O)c1ccc(S(=O)(=O)N2CCc3ccccc32)cc1)c1nc2ccc(F)cc2s1 | -24% | i | ? | 8 | ? | -16%
Cc1cccc(Nc2cc(C)c3c(O)cccc3n2)c1C | ? | 14µM* | ? | -65* | ? | 4%
CCN(CC)S(=O)(=O)c1ccc2c(c1)N(CC(=O)Nc1cccc(C#N)c1)C(=O)CO2 | -4% | -4% | 5%[46.1 µM] | -11 | 3%[46.1 µM] | -10%
CCc1nn(CC(=O)NCCCOC)c(=O)c2cc3occc3n12 | -2% | -7% | 3%[46.1 µM] | 2 | 23%[46.1 µM] | -11%
Cc1ccc(Cl)cc1N1CCN(C(=O)Cn2ncn3cccc3c2=O)CC1 | -7% | -3% | · | -76* | · | ?
CCS(=O)(=O)c1ncc(Cl)c(C(=O)Nc2ccc(S(=O)(=O)N(C)c3ccccc3)cc2)n1 | 14µM*! | -28% | 11µM* | -101* | ? | 22µM*
CCOc1ccc(C(=O)c2oc3ccccc3c2NC(=O)Cc2coc3ccc(CC)cc23)cc1 | -5% | -12% | 27%[46.1 µM] | -12 | 28%[46.1 µM] | -14%
COc1ccc(OC)c(C2CC(=O)c3c([nH]c(C(=O)OC(C)C)c3C)C2)c1 (centres undefined) | · | · | · | -70* | · | -5%
COC(=O)[C@@H]1C[C@@H](NC(=O)c2ccc(C(F)(F)F)cc2)CN1Cc1cccc(O)c1 | 1% | -2% | · | · | · | 10%
COc1ccc(CCn2c(-c3ccco3)nc3ccccc3c2=O)cc1OC | -10% | -13% | ? | 7 | ? | 32µM*
Cc1ccc(Cn2c(SCc3ccc(C(=O)N4CCCCC4)cc3)nc3ccncc32)cc1 | ? | -21% | ? | -60* | -15%[46.1 µM] | -18%
CC1CC(NC(=O)/C=C/C(=O)O)CC(C)(C)C1 (centres undefined) | -6% | i | -13%[14.2 µM] | 2 | -4% | 9%
Cc1ccccc1NC1=C/C(=N\S(=O)(=O)c2ccc(C(=O)O)cc2)c2ccccc2C1=O | ? | 32µM* | 8.9µM* | 29 | ? | ?
CCOc1ccc(NC(=O)CSc2nnc3c(n2)[nH]c2ccc(S(=O)(=O)N(C)C)cc23)cc1 | -14% | -15% | · | · | · | ·
CCc1ccc(NC(=O)C2(c3ccccc3)CC2(Cl)Cl)cc1 (centres undefined) | · | · | 0% | ? | 16µM* | ?
CCCS(=O)(=O)NC(=O)C1(C)CCCN(C(=O)c2cc(C)n(C(C)(C)C)n2)C1 (centres undefined) | 6% | 38% | · | -64* | · | 5%
